Reference: the supplement of paper PMC10498489
Hit rate of the full screen: of about 2,300 compounds, about 330 (14%) showed activity. Only a sample is shown. A number with no mark means an inactive call.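 How the source made its calls: active = median modified Z-score above 1.96; inactive = 1.96 or below.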

Test system: HepG2 Srxn1-GFP reporter cells (+30 nM CDDO-Me)
Experiment: Srxn1-GFP intensity median modified Z-score relative to plate median; higher = stronger NRF2 / oxidative stress reporter activation, active = hit call of the paper
Conditions: 10 µM; exposure time: 24h
Outline: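 The per-plate modified Z-score of GFP intensity, taken as a median across replicates, is what each value represents. Three replicate plates of HepG2 Srxn1-GFP BAC reporter cells were exposed for 24 h to an NRF2 activator at 30 nM combined with compound at 10 μM (≤0.1% DMSO). Cytoplasmic GFP per cell was read from confocal images, excluding any with under 100 cells, and scaling used 1.4826 × median absolute deviation.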

| Structure (SMILES) | Srxn1-GFP intensity median modified Z-score |
| --- | --- |
| CCC(=O)OCC(=O)C1(OC(=O)CC)C(C)CC2C3C(Cl)C=C4CC(=O)C=CC4(C)C3C(O)CC21C (stereo not drawn) [euspeclibcmpd1830] | -0.727 |
| CON=C(C(=O)NC1C(=O)N2C(C(=O)OCOC(=O)C(C)(C)C)=C(/C=C\c3scnc3C)CSC12)c1csc(=N)[nH]1 (stereo not drawn) [euspeclibcmpd753] | 0.022 |
| O=C(Nc1ccccc1Cl)C1=NN(C2CCS(=O)(=O)C2)C(=O)CC1 (stereo not drawn) | 1.26 |
| OC[C@@H](O)[C@@H](O)[C@@H](O)[C@H](O)[C@@H](O)CO [euspeclibcmpd1702] | -0.744 |
| NC(=O)C1CCCN(Cc2cccc(CNc3ncc(F)cn3)c2)C1 (stereo not drawn) | 1.1 |
| C=CC1=C(C)c2cc3[nH]c(cc4[nH]c(cc5nc(cc1n2)=C(C)C5=CCC(=O)O)c(CCC(=O)O)c4C)c(C)c3=CC [euspeclibcmpd1059] | 0.562 |
| COc1cc(O)c(C(=O)c2ccccc2)cc1O [euspeclibcmpd1987] | -0.376 |
| CCCCCCCCCCCCCCCC(=O)OC[C@H](NC(=O)C(Cl)Cl)[C@H](O)c1ccc([N+](=O)[O-])cc1 [euspeclibcmpd52] | 0.231 |
| O=C(O)c1cc(=O)[nH]c(=O)[nH]1 [euspeclibcmpd1192] | -0.551 |
| CCC(C)n1ncn(-c2ccc(N3CCN(c4ccc(OC[C@H]5CO[C@](Cn6cncn6)(c6ccc(Cl)cc6Cl)O5)cc4)CC3)cc2)c1=O (stereo partly drawn) [euspeclibcmpd951] | 2.71 (active) |
| CC=C(C1=CC(=O)C(OC)=C(OC)C1=O)c1ccccc1 [euspeclibcmpd1978] | -0.444 |
| O=C(O)c1cc(O)c(=O)c2c(O)c(O)c(O)cc2c1 [euspeclibcmpd1713] | -0.567 |
| COC(=O)C[C@H]1C(C)(C)C(=O)C2CC3=C(CC[C@]4(C)C3=CC(=O)O[C@H]4c3ccoc3)[C@@]1(C)C2=O [euspeclibcmpd1591] | 0.352 |
| N=c1[nH]c(=NC2CC2)c2ncn(C3C=C[C@@H](CO)C3)c2[nH]1 (stereo partly drawn) [euspeclibcmpd479] | -0.254 |
| COc1ccc2c(c1OC)OC[C@@H](c1ccc(OC)c(OC)c1OC)C2 [euspeclibcmpd1365] | 0.0257 |
| Cc1cc(=N)c2ccccc2n1CCCCCCCCCCn1c(C)cc(=N)c2ccccc21 [euspeclibcmpd1012] | 10 (active) |
| NC1(C(=O)O)CCCC1 [euspeclibcmpd1759] | -0.415 |
| Cc1cc(=NS(=O)(=O)c2ccc(N)cc2)[nH]o1 [euspeclibcmpd278] | -0.427 |
| O=C(O)c1cc2cc(Cl)ccc2[nH]1 [euspeclibcmpd2020] | 1.97 (active) |
| COc1ccc2c(=O)c(OC)c(-c3ccccc3)oc2c1 [euspeclibcmpd1977] | 0.483 |
| COC1=CC(=O)C(C(=O)c2ccccc2)=CC1=O [euspeclibcmpd1986] | -0.559 |
| Cc1c(C)c2c(c(C)c1O)CCC(C)(C(=O)O)O2 (stereo not drawn) [euspeclibcmpd1989] | -0.727 |
| CC(C)(C)c1ccc(C(=O)N/N=C/c2ccc([N+](=O)[O-])o2)cc1 | 1.17 |

| Structure (SMILES) | Srxn1-GFP intensity median modified Z-score |
| --- | --- |
| CCCCCCCCCCCCC(C(=O)O)C(C)C(=O)O (stereo not drawn) [euspeclibcmpd1524] | 0.456 |
| C#C[C@]1(OC(C)=O)CCC2C3CCC4=CC(=NO)CCC4C3CC[C@@]21CC (stereo partly drawn) [euspeclibcmpd54] | -0.443 |
| Cc1ccccc1-n1cnnc1SCC(=O)c1ccc2c(c1)OCCO2 | 1.22 |
| COC(=O)CC1C(C)(C)C(OC(C)=O)C2C(OC(C)=O)C34OC2(O)C1(C)C3CCC1(C)C4=CC(=O)OC1c1ccoc1 (stereo not drawn) [euspeclibcmpd1938] | -0.377 |
| C#C[C@]1(O)CCC2C3CCc4cc(OC)ccc4C3CC[C@@]21C (stereo partly drawn) [euspeclibcmpd184] | 0.203 |
| O=C(/C=C/c1ccccc1)c1ccc(O[C@@H]2O[C@H](CO)[C@@H](O)[C@H](O)[C@H]2O)cc1O [euspeclibcmpd1690] | -0.0185 |
| O=c1c(O)c(-c2ccc(O)c(O)c2)oc2c(O[C@@H]3O[C@H](CO)[C@H](O)[C@@H](O)[C@H]3O)c(O)cc(O)c12 [euspeclibcmpd1755] | -0.613 |
| Cc1c(S(=O)(=O)O)oc2c1C(=O)C(=O)c1c-2ccc2c1CCCC2(C)C [euspeclibcmpd2216] | 0 |
| CC(=O)Nc1cc2ccccc2oc1=O [euspeclibcmpd1797] | 0.241 |
| C=CCCCCCCCCCCCC(O)CC(O)CO (stereo not drawn) [euspeclibcmpd2211] | 2.24 (active) |
| NC(=O)C1CCCN1C(=O)C(Cc1c[nH]cn1)NC(O)c1ccc(O)[nH]1 (stereo not drawn) [euspeclibcmpd919] | 0.145 |
| C[C@H](Cn1cnc2c(=N)nc[nH]c21)OCP(=O)(O)O [euspeclibcmpd1075] | -0.0246 |
| CC(=O)N[C@H]1[C@H]([C@H](O)[C@H](O)CO)O[C@](O)(C(=O)O)C[C@@H]1O [euspeclibcmpd2223] | -0.0326 |
| CCCCOC(=O)c1ccc(N)cc1 [euspeclibcmpd342] | 0.38 |
| CC1=C(/C=C/C(C)=C/C=C/C(C)=C/CO)C(C)(C)CCC1 [euspeclibcmpd419] | -0.0835 |
| CCC1(CC)C(=O)CC=NC1=O [euspeclibcmpd1119] | -0.354 |
| N=c1[nH]c(N2CCCCC2)cc(N)[n+]1[O-] [euspeclibcmpd792] | -0.234 |
| Cc1cc(O)c2c(c1)C(=O)c1cccc(O)c1C2=O [euspeclibcmpd1712] | 4.5 (active) |
| COc1c(-c2ccccc2)oc2cc(O)cc(O)c2c1=O [euspeclibcmpd2295] | -0.0938 |
| CC(=O)O[C@H]1CC[C@@]2(C)C(=CCC3C2CC[C@@]2(C)C3CC[C@@H]2C(C)CCCC(C)C)C1 (stereo partly drawn) [euspeclibcmpd2217] | -0.115 |
| CNCc1ccccc1 [euspeclibcmpd1631] | -0.463 |
| Oc1ccc(OCc2ccccc2)cc1 [euspeclibcmpd515] | 1.16 |
| COC(=O)c1c(C)cc(O)cc1O [euspeclibcmpd2120] | -0.435 |

| Structure (SMILES) | Srxn1-GFP intensity median modified Z-score |
| --- | --- |
| C1N2CN3CN1CN(C2)C3 [euspeclibcmpd187] | 9.99 (active) |
| COc1ccc(CC(N)C(=O)N[C@@H]2[C@@H](CO)OC(n3cnc4c(N(C)C)ncnc43)[C@@H]2O)cc1 (stereo partly drawn) [euspeclibcmpd2118] | 2.51 (active) |
| O=C1CCC(N2C(=O)c3ccccc3C2=O)C(=O)N1 (stereo not drawn) [euspeclibcmpd588] | -0.192 |
| N=c1[nH]c(=O)c2c(CCc3ccc(C(=O)NC(CCC(=O)O)C(=O)O)cc3)c[nH]c2[nH]1 (stereo not drawn) [euspeclibcmpd2345] | -0.108 |
| COC(=O)c1c(C)c2c(c(C)c1O)OC(=O)c1c(C)c(Cl)c(O)c(Cl)c1O2 [euspeclibcmpd1600] | 12.9 (active) |
| O=c1n(CCCN2CCN(c3cccc(Cl)c3)CC2)nc2ccccn12 [euspeclibcmpd533] | 0 |
| C[C@@H]1O[C@@H](OC[C@H]2OC(Oc3c(-c4ccc(O)c(O)c4)oc4cc(O)cc(O)c4c3=O)[C@H](O)[C@@H](O)[C@@H]2O)[C@H](O)[C@H](O)[C@H]1O (stereo partly drawn) [euspeclibcmpd2149] | -0.139 |
| C[C@H](CCC(=O)O)[C@H]1CCC2C3C(CC[C@@]21C)[C@@]1(C)CC[C@@H](O)C[C@H]1C[C@H]3O (stereo partly drawn) [euspeclibcmpd2399] | -0.395 |
| N=C(N)NC(=O)c1nc(Cl)c(=N)[nH]c1N [euspeclibcmpd18] | 1.07 |
| Cc1cn[nH]c1 [euspeclibcmpd2196] | 1.06 |
| CCOC(=O)C1=C(COCCN)N=C(C)C(C(=O)OC)C1c1ccccc1Cl (stereo not drawn) [euspeclibcmpd713] | 22.6 (active) |
| COc1ccc2c(c1)C(=O)/C(=C\c1ccc(OC)c(O)c1)CO2 | 3.46 (active) |
| NC(=O)CCC(NC(=O)C(N)CO)C(=O)O (stereo not drawn) [euspeclibcmpd2427] | -0.15 |
| Cc1cn[nH]c1 [euspeclibcmpd2215] | -0.461 |
| O=c1c(O)c(-c2ccc(O)cc2O)oc2cc(O)cc(O)c12 [euspeclibcmpd1432] | -0.493 |
| NCCCC(N)CC(=O)NCC1NC(=O)C(CO)NC(=O)C(N)CNC(=O)C(C2CCN=C(N)N2)NC(=O)C(C=NC(N)=O)NC1=O (stereo not drawn) [euspeclibcmpd1312] | 0 |
| CN(C)c1ccc(O)c2c1C[C@H]1C[C@H]3C(N(C)C)C(=O)C(C(N)=O)C(=O)[C@@]3(O)C(=O)C1C2=O (stereo partly drawn) [euspeclibcmpd201] | -0.262 |
| CC(CCC(=O)O)C1CC[C@H]2C3[C@H](O)C[C@@H]4C[C@H](O)CCC4(C)[C@H]3C[C@H](O)C12C (stereo partly drawn) [euspeclibcmpd1325] | -0.323 |
| C=CCCCCCCCCCCCC(O)CC(O)CO (stereo not drawn) [euspeclibcmpd1371] | 1.62 |
| NCCOB(c1ccccc1)c1ccccc1 [euspeclibcmpd2465] | 7.48 (active) |
| O=C(C(O)CO)C(O)CO (stereo not drawn) [euspeclibcmpd2280] | -0.0858 |
| CC(C)=CCCC1(C)C=Cc2c(O)c3c(c(CC=C(C)C)c2O1)OC12C(CC4CC1C(C)(C)OC2(C=CC(C)C(=O)O)C4O)C3=O (stereo not drawn) [euspeclibcmpd1941] | 50.9 (active) |
